Reference: PubChem BioAssay (NCI)
Compounds without any hit were thinned out: in the full panel of roughly 83,000, 20% have a hit.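 Results are percent growth after 48 hours of single-concentration exposure. 100 means growth as in untreated cells, lower positive values show inhibition; negative values down to -100 show cell death.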 Values without a mark were called inactive. The source made the active and inactive calls. The calls were made as follows: active = growth percent below 10; inactive = the rest.

Experiments:
Test in all cases: NCI-60 one-dose screen, 48 h (100 = growth as untreated, 0 = no growth, -100 = all killed)
Details in all cases: 10 µM unless noted
SK-MEL-2 melanoma = system: SK-MEL-2 melanoma
EKVX NSCLC = system: EKVX NSCLC
SN12C renal = system: SN12C renal
UO-31 renal = system: UO-31 renal
TK-10 renal = system: TK-10 renal
ACHN renal = system: ACHN renal
A498 renal = system: A498 renal
CCRF-CEM leukemia = system: CCRF-CEM leukemia
MOLT-4 leukemia = system: MOLT-4 leukemia
SR leukemia = system: SR leukemia
RPMI-8226 leukemia = system: RPMI-8226 leukemia
OVCAR-8 ovarian = system: OVCAR-8 ovarian
OVCAR-5 ovarian = system: OVCAR-5 ovarian
OVCAR-4 ovarian = system: OVCAR-4 ovarian
SK-OV-3 ovarian = system: SK-OV-3 ovarian
IGROV1 ovarian = system: IGROV1 ovarian
OVCAR-3 ovarian = system: OVCAR-3 ovarian
HS 578T breast = system: HS 578T breast
NCI/ADR-RES ovarian = system: NCI/ADR-RES ovarian
CAKI-1 renal = system: CAKI-1 renal

SMILES | growth (SK-MEL-2 melanoma) | growth (EKVX NSCLC) [%] | growth (SN12C renal) | growth (UO-31 renal) | growth (TK-10 renal) | growth (ACHN renal) | growth (A498 renal) | growth (CCRF-CEM leukemia) | growth (MOLT-4 leukemia) | growth (SR leukemia) | growth (RPMI-8226 leukemia) | growth (OVCAR-8 ovarian) | growth (OVCAR-5 ovarian) | growth (OVCAR-4 ovarian) | growth (SK-OV-3 ovarian) | growth (IGROV1 ovarian) | growth (OVCAR-3 ovarian) | growth (HS 578T breast) | growth (NCI/ADR-RES ovarian) | growth (CAKI-1 renal) [%]
NNCCc1ccc(NC(=O)CCCc2ccc(C(=O)Nc3ccccc3N)cc2)cc1 | 42.6% | 81.7 | 80.1% | 69.5% | 32.5% | 89.2% | 60.9% | 0.638% (active) | 27.9% | 55.2% | 41.8% | 45.6% | 74% | 70.1% | 79.3% | 86.8% | 75% | 77.8% | 85% | –
COc1ccc(/C=C/c2c(C(=O)/C=C/c3ccccc3)c(C)nc3ccccc23)cc1 | 14.2% | 41 | 23.6% | -7.16% (active) | 25.1% | 7.53% (active) | 46.6% | 7.45% (active) | 6.35% (active) | 10.7% | 0.598% (active) | 0.97% (active) | -29.3% (active) | 37.2% | 63.6% | 6.06% (active) | -22.4% (active) | 38.2% | 3.63% (active) | –
c1ccc2c(c1)CCCc1nnc3nc4ccccc4n3c1-2 | 70.5% | 37.7 | 48% | 29.9% | 41.6% | 35.1% | 54.8% | 31.5% | 31.6% | 20.5% | 31.6% | 38.5% | 37.8% | 17.9% | 50.3% | – | 23.6% | 77.1% | 24.6% | –
NC1=Nc2cc(OCCCCN3Cc4ccccc4C3)c(OCC3CC3)cc2C12CCCC2 | 12.5% | 64.7 | 66.5% | 43.2% | 87.1% | 65.7% | -0.354% (active) | 37.7% | 29.9% | 11.3% | 5.52% (active) | 45.1% | 65.3% | 39.6% | 93.4% | – | 52.5% | 53.3% | 73.2% | –
C/C=C(\C)C(=O)N[C@H]1C(O)C[C@]2(C)C3CC[C@@]4(C)C(CC[C@@H]4C(C)N(C)C)C3CCC2C1O (stereo not given in full) | 117% | 66 | 68.1% | -0.798% (active) | 109% | 60.4% | 92.9% | 14.6% | 17% | -30.4% (active) | -12.3% (active) | 84.2% | 95% | 24.2% | 87.7% | 66% | 33.5% | 71.5% | – | –
S=C(c1ccc2c(c1)OCO2)N1CCN(c2cccc(Cl)c2)CC1 | 71.7% | 50.9 | 50.7% | 57.4% | 53.3% | 34.6% | 33.3% | 18.8% | 30.9% | 11.9% | 24.6% | 38.8% | 44% | 46.3% | 20.6% | 37% | -33.7% (active) | -1.66% (active) | -13% (active) | –
COc1cc(C(=O)c2c(-c3ccccc3)oc3c(OC)cccc23)cc(OC)c1OC | 53% | 35.3 | 22.1% | 28.2% | 61.4% | 17.7% | -28% (active) | 10.2% | 11.4% | 6.57% (active) | 17.6% | 17.2% | 39.8% | 32.3% | 44.2% | 12.3% | -13.2% (active) | 2.09% (active) | 11.9% | –
Clc1c(Cl)[n+](Cc2ccc3ccccc3c2)cn1Cc1ccc2ccccc2c1 | -55% (active) | 38.7 | 28.1% | 70.7% | -63% (active) | 84.7% | 54.7% | 6.14% (active) | -0.428% (active) | -55.6% (active) | -43% (active) | -10.7% (active) | 54.9% | -3.18% (active) | 19% | -20.3% (active) | -21.8% (active) | 53.1% | 97.8% | –
CCOC(=O)C#Cc1c(C(=O)OCC)nnn1Cc1ccc(C(F)(F)F)cc1 | 97.1% | 93.6 | 57.7% | 1.49% (active) | 8.7% (active) | -25.4% (active) | 104% | 8.84% (active) | 25.1% | -1.42% (active) | 7.43% (active) | 69% | 91.2% | 67.1% | 99.7% | 81.8% | 13.6% | 113% | 97.1% | –
NS(=O)(=O)c1ccc(C(=O)NN2C(=O)c3c(Br)c(Br)c(Br)c(Br)c3C2=O)cc1 | 99% | 99.7 | 97.6% | 81.7% | 112% | 106% | 81.7% | 101% | 100% | 94.5% | 102% | 106% | 107% | 104% | 116% | 104% | 105% | 94.6% | 110% | –
COc1ccc(C2=NN(C(C)=O)C(c3cn(-c4ccccc4)nc3-c3ccc(Cl)cc3)C2)cc1 (stereo not given) | 63.7% | 41.3 | 32.8% | 38.5% | 12.1% | 8.45% (active) | 80.2% | 24% | 43.6% | 10.7% | 37.3% | 17.1% | 68.1% | -23.5% (active) | 38.1% | 54.1% | -42.6% (active) | 26.2% | 15.3% | –
CC[C@]12C=CCN3CC[C@@]4(c5ccc(OC)cc5N(C)[C@H]4[C@@](O)(C(=O)OC)[C@@H]1OC(=O)CCC[P+](c1ccccc1)(c1ccccc1)c1ccccc1)[C@@H]32 | -65.3% (active) | 10.3 | 2.73% (active) | 80% | 22.3% | 89.9% | 13.7% | – | 5.41% (active) | – | -12.6% (active) | 3.13% (active) | 21.4% | -3.58% (active) | -21% (active) | -0.0574% (active) | -2.49% (active) | 25.5% | 100% | 52.2
CC/C(Cc1ccccc1)=C(\c1ccc(OCCCN(C)C)cc1)c1ccc(OC(=O)NCc2ccccc2)cc1 | 97.5% | 78 | 77.2% | 61.5% | 92.2% | 97.4% | 85.2% | – | 45.4% | -22% (active) | 60.4% | – | 90.6% | 75.7% | 91.2% | 59% | 87.8% | 73.4% | 81.4% | 93.6
O=S(=O)(NCCNc1nccc(-c2c(-c3cccc(O)c3)nc3occn23)n1)c1ccc(Br)cc1 | 29.1% | 62.1 | 35.6% | 30.8% | 69.8% | 29.8% | 39.7% | 14.6% | 10.2% | 7.33% (active) | 29.8% | 31.3% | 51% | 36.8% | 29.4% | 4.48% (active) | 36% | 21.8% | 99.7% | –
CCc1n(Cc2ccc3ccccc3n2)cc[n+]1Cc1ccc2ccccc2n1 | -27.3% (active) | 31.9 | 10.7% | 89.5% | 41.9% | 93.3% | 84.9% | 28.1% | 28.6% | 30.2% | -1.65% (active) | 27.1% | 43.2% | 14.5% | 33.4% | 30% | 14.2% | 44.8% | 104% | –
